Assay results reported in PubChem BioAssay (EPA / NIEHS).
Results filed as inconclusive are left out. The source made the active and inactive calls. How the source made its calls, unless noted: active means hit-call score of the fitted dose curve at least 0.9, where 1 is the maximum; inactive means score below 0.9.

Columns and labels:
[1] = read-out: NAD(P)H dehydrogenase [quinone] 1 (NQO1), NQO1 (gene 1728); assay: LTEA_HepaRG_NQO1: Life Technologies and Expression Analysis (LTEA) Assay for NAD(P)H dehydrogenase [quinone] 1 (NQO1) using HepaRG (AID 2283526); details: mRNA level, 48 h; actives raise or lower the signal
How it was run: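 HepaRG, 48 h post-plating → serum-free induction medium → test chemical 48 h (duplicate, 100 uM top, half-log x8, 0.5% DMSO) → RNA isolation → qRT-PCR, ACTB/GAPDH/POLR2A normalization; bidirectional curve fit vs DMSO baseline.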

[2] = read-out: Nuclear factor erythroid 2-related factor 2 (Homo sapiens) (UniProt Q16236); assay: LTEA_HepaRG_NFE2L2: Life Technologies and Expression Analysis (LTEA) Assay for Nuclear factor erythroid 2-related factor 2 (NFE2L2) Transcription Factor using HepaRG (AID 2283527); details: mRNA level, 48 h; actives raise or lower the signal;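 further: TaqMan qRT-PCR transcript level normalised to ACTB GAPDH and POLR2A housekeeping genes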
How it was run: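 Differentiated human HepaRG cells in serum-free induction medium were exposed for 48 h to eight concentrations (top 100 uM, half-log dilutions, 0.5% DMSO), in duplicate. NFE2L2 mRNA was quantified by TaqMan qRT-PCR, normalized to ACTB, GAPDH and POLR2A, with bidirectional fitting versus DMSO.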

[3] = read-out: succinate dehydrogenase complex iron sulfur subunit B (SDHB), SDHB (gene 6390); assay: LTEA_HepaRG_SDHB: Life Technologies and Expression Analysis (LTEA) Assay for succinate dehydrogenase complex iron sulfur subunit B (SDHB) using HepaRG (AID 2283528); details: mRNA level, 48 h; actives raise or lower the signal
How it was run: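 A human HepaRG culture in serum-free induction medium received test chemicals for 48 h over an eight-point range capped at 100 uM. SDHB expression change was quantified by qRT-PCR.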

[4] = read-out: Signal transducer and activator of transcription 3 (Homo sapiens) (UniProt P40763); assay: LTEA_HepaRG_STAT3: Life Technologies and Expression Analysis (LTEA) Assay for Signal transducer and activator of transcription (STAT3) using HepaRG (AID 2283529); details: mRNA level, 48 h; actives raise or lower the signal
How it was run: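 Differentiated human HepaRG cells in serum-free induction medium were exposed in duplicate for 48 h to eight half-log concentrations up to 100 uM in 0.5% DMSO. STAT3 mRNA was quantified by TaqMan qRT-PCR, normalized to ACTB, GAPDH and POLR2A, and fitted bidirectionally against DMSO.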

[5] = read-out: solute carrier (SLCO1B1), SLCO1B1 (gene 10599); assay: LTEA_HepaRG_SLCO1B1: Life Technologies and Expression Analysis (LTEA) Assay for solute carrier (SLCO1B1) using HepaRG (AID 2283530); details: mRNA level, 48 h; actives raise or lower the signal
How it was run: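 Differentiated human HepaRG cells, plated 48 h, switched to serum-free induction medium and exposed in duplicate for 48 h to 8 half-log concentrations (top 100 uM) in 0.5% DMSO. SLCO1B1 mRNA by TaqMan qRT-PCR, normalized to ACTB/GAPDH/POLR2A.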

[6] = read-out: Transforming Growth Factor (TGFA), TGFA (gene 7039); assay: LTEA_HepaRG_TGFA: Life Technologies and Expression Analysis (LTEA) Assay for Transforming Growth Factor (TGFA) using HepaRG (AID 2283532); details: mRNA level, 48 h; actives raise or lower the signal
How it was run: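 Differentiated human HepaRG cells, plated 48 h then switched to serum-free induction medium, were exposed in duplicate for 48 h to 8-point half-log series from 100 uM in 0.5% DMSO. TGFA mRNA measured by qRT-PCR, normalized to ACTB/GAPDH/POLR2A, bidirectional fit versus DMSO.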

[7] = read-out: Transforming Growth Factor (TGFB1), TGFB1 (gene 7040); assay: LTEA_HepaRG_TGFB1: Life Technologies and Expression Analysis (LTEA) Assay for Transforming Growth Factor (TGFB1) Transporter using HepaRG (AID 2283533); details: mRNA level, 48 h; actives raise or lower the signal
How it was run: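 Differentiated human HepaRG cells in serum-free induction medium were exposed in duplicate for 48 h to eight concentrations (top 100 uM, half-log steps, 0.5% DMSO). TGFB1 mRNA was quantified by qRT-PCR, normalized to ACTB, GAPDH, POLR2A, and fitted bidirectionally against DMSO.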

TIMP1, TIMP1 (gene 7076) = assay: LTEA_HepaRG_TIMP1: Life Technologies and Expression Analysis (LTEA) Assay for TIMP1 using HepaRG (AID 2283534); details: mRNA level, 48 h; actives raise or lower the signal;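 further: TaqMan qRT-PCR signal normalized to ACTB GAPDH and POLR2A housekeeping genes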
How it was run: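 Differentiated human HepaRG cells in serum-free induction medium were exposed 48 h to chemicals (8 half-log concentrations, top 100 uM, 0.5% DMSO). TIMP1 mRNA was quantified by TaqMan qRT-PCR, normalized to ACTB/GAPDH/POLR2A; bidirectional fit versus DMSO.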

[8] = read-out: Tumor necrosis factor receptor 1 (TNFRSF1A), TNFRSF1A (gene 7132); assay: LTEA_HepaRG_TNFRSF1A: Life Technologies and Expression Analysis (LTEA) Assay for Tumor necrosis factor receptor 1 (TNFRSF1A) using HepaRG (AID 2283535); details: mRNA level, 48 h; actives raise or lower the signal
How it was run: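 Differentiated human HepaRG cells were exposed in duplicate for 48 h in serum-free induction medium to eight concentrations (top 100 uM, half-log steps, 0.5% DMSO). TNFRSF1A mRNA was quantified by qRT-PCR, normalized to ACTB, GAPDH and POLR2A, then fitted bidirectionally against DMSO.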

[9] = read-out: Thyroid Hormone Responsive (THRSP), THRSP (gene 7069); assay: LTEA_HepaRG_THRSP: Life Technologies and Expression Analysis (LTEA) Assay for Thyroid Hormone Responsive (THRSP) using HepaRG (AID 2283536); details: mRNA level, 48 h; actives raise or lower the signal
How it was run: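 Differentiated human HepaRG cells were exposed in duplicate for 48 h in serum-free induction medium to eight concentrations (top 100 uM, half-log steps, 0.5% DMSO). Expression was quantified by TaqMan qRT-PCR, normalized to ACTB, GAPDH and POLR2A, with bidirectional fitting against DMSO.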

[10] = read-out: Cellular tumor antigen p53 (Homo sapiens) (UniProt P04637); assay: LTEA_HepaRG_TP53: Life Technologies and Expression Analysis (LTEA) Assay for Tumor Protein P53 (TP53) using HepaRG (AID 2283537); details: mRNA level, 48 h; actives raise or lower the signal
How it was run: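 Gain or loss of TP53 mRNA signal is scored relative to 0.5% DMSO after 48 h chemical treatment of HepaRG liver cells, tested in duplicate at eight half-log concentrations up to 100 uM.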

[11] = read-out: UDP glucuronosyltransferase (UGT1A1), UGT1A1 (gene 54658); assay: LTEA_HepaRG_UGT1A1: Life Technologies and Expression Analysis (LTEA) Assay for UDP glucuronosyltransferase (UGT1A1) using HepaRG (AID 2283538); details: mRNA level, 48 h; actives raise or lower the signal
How it was run: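 Readout is UGT1A1 transcript level by qRT-PCR, normalized to three housekeeping genes, after 48 h chemical treatment of HepaRG cells. Concentrations ran from 100 uM down in half-log steps with 0.5% DMSO, and gain or loss relative to DMSO was fitted.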

[12] = read-out: UDP glucuronosyltransferase (UGT1A6), UGT1A6 (gene 54578); assay: LTEA_HepaRG_UGT1A6: Life Technologies and Expression Analysis (LTEA) Assay for UDP glucuronosyltransferase (UGT1A6) using HepaRG (AID 2283539); details: mRNA level, 48 h; actives raise or lower the signal
How it was run: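 Human HepaRG cells were dosed for 48 h in serum-free induction medium with 0.5% DMSO vehicle, eight-point half-log series from 100 uM, in duplicate. UGT1A6 mRNA was measured by qRT-PCR, normalized to ACTB, GAPDH, POLR2A, and fitted bidirectionally against DMSO.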

[13] = read-out: X-box binding protein 1 (XBP1), XBP1 (gene 7494); assay: LTEA_HepaRG_XBP1: Life Technologies and Expression Analysis (LTEA) Assay for X-box binding protein 1 (XBP1) using HepaRG (AID 2283540); details: mRNA level, 48 h; actives raise or lower the signal
How it was run: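 Differentiated human HepaRG cells in serum-free induction medium were exposed in duplicate for 48 h to eight half-log concentrations up to 100 uM in 0.5% DMSO. XBP1 mRNA was quantified by qRT-PCR, normalised to ACTB, GAPDH and POLR2A, with bidirectional fitting against DMSO.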

[14] = LTEA_HepaRG_LDH_cytotoxicity: Cytotoxicity Assessment in the Life Technologies and Expression Analysis (LTEA) Assay (AID 2283563; active means hit-call score of the fitted dose curve at least 0.9, where 1 is the maximum;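 on AC50: LDH activity released into spent culture medium as a marker of cell death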)
How it was run: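 Differentiated human HepaRG cells, plated 48 h beforehand, were switched to serum-free induction medium and exposed for 48 h to eight half-log concentrations (top 100 uM) in 0.5% DMSO. LDH was measured in spent medium; activity was fitted relative to DMSO vehicle.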

[15] = ATG_XTT_Cytotoxicity: Cytotoxicity Assessment in the Attagene TRANS-FACTORIAL HepG2 Assay (AID 2283584; active means hit-call score of the fitted dose curve at least 0.9, where 1 is the maximum)
How it was run: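 HepG2 human liver cells, transiently transfected with multiple GAL4-UAS reporter units, were dosed and read at 24 h by XTT as cell number. Loss of signal was fitted relative to DMSO negative control baseline.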

[16] = TOX21_p53_BLA_p2_viability: Viability Assessment in the Tox21 HCT-116 p53 Agonism Beta-lactamase Assay, Phase 2 (AID 2283591; active means hit-call score of the fitted dose curve at least 0.9, where 1 is the maximum;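 further: compound exposure lasted 16 h at 37 °C; actives lower the ATP signal meaning cytotoxicity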)
How it was run: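 HCT-116 p53-bla cells (4000/well) rested 5 h at 37C, then received compounds in DMSO (217-fold dilution) for 16 h at 37C, 5% CO2. After the CCF4 read, CellTiter-Glo was added; ATP luminescence was read after 30 min at room temperature.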

[17] = molecular target: Cellular tumor antigen p53 (Homo sapiens) (UniProt P04637); assay: TOX21_p53_BLA_p2_ratio: Tox21 HCT-116 p53 Agonism Beta-lactamase Assay, Ratio, Phase 2 (AID 2283592; active means hit-call score of the fitted dose curve at least 0.9, where 1 is the maximum)
How it was run: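 HCT116 cells carrying a p53-responsive beta-lactamase reporter were plated, incubated 5 h at 37C, then dosed with compounds in DMSO (217-fold dilution) for 16 h. CCF4-AM substrate was added for 2 h at room temperature; the 460/530 nm emission ratio gave gain-of-signal activity relative to DMSO.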

[18] = TOX21_p53_BLA_p3_viability: Viability Assessment in the Tox21 HCT-116 p53 Agonism Beta-lactamase Assay, Phase 3 (AID 2283593; active means hit-call score of the fitted dose curve at least 0.9, where 1 is the maximum;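 further: cells exposed to compound for 16 h before reading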)
How it was run: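 HCT-116 cells (4000/well) rested 5 h at 37C, then got DMSO compounds by pin tool (217-fold dilution) for 16 h at 37C, 5% CO2. After the bla read, CellTiter-Glo was added and luminescence read at 30 min, room temperature.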

[19] = read-out: sulfotransferase 2A1 (SULT2A1), SULT2A1 (gene 6822); assay: LTEA_HepaRG_SULT2A1: Life Technologies and Expression Analysis (LTEA) Assay for sulfotransferase 2A1 (SULT2A1) using HepaRG (AID 2283531); details: mRNA level, 48 h; actives raise or lower the signal
How it was run: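 Differentiated human HepaRG cells in serum-free induction medium were exposed for 48 h to eight half-log concentrations (top 100 uM, 0.5% DMSO). SULT2A1 mRNA was measured by qRT-PCR, normalized to ACTB, GAPDH and POLR2A, and fitted bidirectionally against DMSO.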

Measured: AC50

Sequence of Cellular tumor antigen p53 (Homo sapiens) (P04637 whole entry, looked up): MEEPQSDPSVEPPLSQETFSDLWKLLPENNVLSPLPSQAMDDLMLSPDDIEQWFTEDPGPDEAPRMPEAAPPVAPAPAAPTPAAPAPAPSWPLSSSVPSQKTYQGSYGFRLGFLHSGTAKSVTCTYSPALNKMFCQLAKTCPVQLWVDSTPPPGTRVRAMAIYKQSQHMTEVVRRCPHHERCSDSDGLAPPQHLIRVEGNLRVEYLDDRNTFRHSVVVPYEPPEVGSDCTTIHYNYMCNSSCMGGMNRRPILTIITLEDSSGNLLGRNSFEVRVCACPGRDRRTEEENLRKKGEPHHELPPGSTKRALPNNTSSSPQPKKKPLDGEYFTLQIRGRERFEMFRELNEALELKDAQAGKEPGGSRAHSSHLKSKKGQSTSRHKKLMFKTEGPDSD
Sequence of Nuclear factor erythroid 2-related factor 2 (Homo sapiens) (Q16236 whole entry, looked up): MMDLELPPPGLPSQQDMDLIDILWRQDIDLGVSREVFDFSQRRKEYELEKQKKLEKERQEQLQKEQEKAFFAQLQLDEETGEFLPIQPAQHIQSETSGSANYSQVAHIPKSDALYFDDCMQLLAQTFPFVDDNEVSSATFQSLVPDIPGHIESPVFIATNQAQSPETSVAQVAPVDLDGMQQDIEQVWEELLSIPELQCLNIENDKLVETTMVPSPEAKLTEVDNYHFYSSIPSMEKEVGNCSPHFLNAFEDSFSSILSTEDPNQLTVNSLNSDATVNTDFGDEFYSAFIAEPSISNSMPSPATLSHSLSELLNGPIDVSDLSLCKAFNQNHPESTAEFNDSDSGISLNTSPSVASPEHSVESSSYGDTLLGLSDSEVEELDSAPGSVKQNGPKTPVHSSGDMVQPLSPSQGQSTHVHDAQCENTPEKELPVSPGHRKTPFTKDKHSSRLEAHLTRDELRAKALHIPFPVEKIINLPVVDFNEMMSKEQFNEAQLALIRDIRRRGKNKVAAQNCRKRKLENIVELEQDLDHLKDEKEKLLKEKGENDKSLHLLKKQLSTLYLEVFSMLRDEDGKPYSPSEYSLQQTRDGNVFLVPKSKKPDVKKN
Sequence of Signal transducer and activator of transcription 3 (Homo sapiens) (P40763 whole entry, looked up): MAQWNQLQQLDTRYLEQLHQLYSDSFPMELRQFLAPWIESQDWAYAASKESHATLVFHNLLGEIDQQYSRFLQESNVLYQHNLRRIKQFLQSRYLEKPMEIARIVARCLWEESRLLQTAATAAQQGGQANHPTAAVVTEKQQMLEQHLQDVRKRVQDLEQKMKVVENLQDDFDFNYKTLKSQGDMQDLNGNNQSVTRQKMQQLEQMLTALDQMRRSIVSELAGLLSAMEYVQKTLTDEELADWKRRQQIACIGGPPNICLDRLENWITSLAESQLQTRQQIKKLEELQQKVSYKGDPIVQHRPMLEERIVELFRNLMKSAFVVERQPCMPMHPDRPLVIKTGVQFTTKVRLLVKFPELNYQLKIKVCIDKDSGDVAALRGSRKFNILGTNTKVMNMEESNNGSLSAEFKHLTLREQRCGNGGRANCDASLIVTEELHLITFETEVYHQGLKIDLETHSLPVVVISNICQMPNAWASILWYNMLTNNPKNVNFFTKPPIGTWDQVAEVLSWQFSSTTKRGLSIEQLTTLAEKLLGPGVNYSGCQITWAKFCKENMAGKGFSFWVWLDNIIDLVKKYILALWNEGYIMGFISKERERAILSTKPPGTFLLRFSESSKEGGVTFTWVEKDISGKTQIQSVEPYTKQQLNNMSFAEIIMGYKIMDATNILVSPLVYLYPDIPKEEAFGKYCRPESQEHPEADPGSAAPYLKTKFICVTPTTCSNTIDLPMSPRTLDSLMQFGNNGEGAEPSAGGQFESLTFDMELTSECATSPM

CC1(C)C(C=C(Cl)Cl)C1C(=O)OC(C#N)c1cccc(Oc2ccccc2)c1 (stereo unspecified)
active: [11] 17.3 µM
not listed: [19]
inactive: all other assays above

CSC(=O)c1c(C(F)F)nc(C(F)(F)F)c(C(=O)SC)c1CC(C)C
active: [4] 49.8 µM | [11] 11.7 µM | [14] 78.7 µM
not listed: [18] | [19]
inactive: all other assays above

CCN(CC)c1nc(C)cc(OP(=S)(OC)OC)n1
active: [11] 12.8 µM | [12] 3.58 µM
not listed: [15] | [18]
inactive: all other assays above

COC(=O)c1c(C(F)F)nc(C(F)(F)F)c(C2=NCCS2)c1CC(C)C
active: [11] 5.73 µM
not listed: [15] | [16] | [18]
inactive: all other assays above

COP(=S)(OC)Oc1ccc([N+](=O)[O-])c(C)c1
active: [11] 11.5 µM
inactive: all other assays above

Cc1nc(N(C)C)nc(OC(=O)N(C)C)c1C
active: [11] 13.9 µM
not listed: [10] | [15] | [16] | [17] | [18]
inactive: all other assays above

Nc1c(Cl)c(Cl)nc(C(=O)O)c1Cl
active: [17] 75.6 µM
not listed: [15]
inactive: all other assays above
